Results published in the supplement of paper PMC12808144.
Values without a mark were called inactive.

Columns and labels:
NHEM-hTERT = assay: cell viability relative to DMSO control (fraction of DMSO control); higher = less cytotoxic, active = 0.5 or less; settings: 1 µM; 120 h
Outline: (§1)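 Luminescence from ATPlite 1step was read after 120 h in 384-well plates carrying 315 approved anti-cancer drugs (TargetMol), acoustically pre-spotted to give 1 µM in duplicate. Cells were seeded in 40 µl per well: 2500/well NHEM-hTERT immortalized melanocytes and 1500/well patient-derived Mel-DCC-11 and Mel-DCC-11-R, its resistant subline, which was assayed alone and with 8 µM of its selecting drug. Viability was normalised to vehicle-treated controls and averaged across duplicate wells.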

Mel-DCC-11-R = assay: cell viability relative to DMSO control (fraction of DMSO control); higher = less cytotoxic, active = 0.8 or less; settings: 1 µM, 120 h
Outline: as §1

Row | SMILES | cell viability (NHEM-hTERT) | cell viability (Mel-DCC-11-R; vemurafenib co-treatment 0 µM) | cell viability (Mel-DCC-11-R; vemurafenib co-treatment 8 µM)
1 | CCOC(=O)[C@@H](N)Cc1ccc(-c2cc(O[C@H](c3ccc(Cl)cc3-n3ccc(C)n3)C(F)(F)F)nc(N)n2)cc1.O=C(O)CNC(=O)c1ccccc1 [Telotristat Etiprate] | 1.04 | 1.08 | 1.07
2 | CC#CC(=O)N1CCC[C@H]1c1nc(-c2ccc(C(=O)Nc3ccccn3)cc2)c2c(N)nccn12 [Acalabrutinib] | 1 | 1.04 | 1
3 | O=C(c1ccc(F)c(F)c1Nc1ccc(I)cc1F)N1CC(O)([C@@H]2CCCCN2)C1 [Cobimetinib] | 0.715 | 0.309 (active) | 0.302 (active)
4 | CC(C)C[C@H](NC(=O)[C@H](CCc1ccccc1)NC(=O)CN1CCOCC1)C(=O)N[C@@H](Cc1ccccc1)C(=O)N[C@@H](CC(C)C)C(=O)[C@@]1(C)CO1 [Carfilzomib] | 0.0167 (active) | 0.0186 (active) | 0.018 (active)
5 | C#Cc1cccc(Nc2ncnc3cc4c(cc23)OCCOCCOCCO4)c1 [Icotinib] | 1.18 | 1.1 | 0.849
6 | O=C(O)C1CSCN1 (stereo not drawn) [Thioproline] | 1.17 | 0.893 | 1.08
7 | Cc1c(C)c2c(c(C)c1O)CCC(C)(COc1ccc(CC3SC(=O)NC3=O)cc1)O2 (stereo not drawn) [Troglitazone] | 1.05 | 1.01 | 1.12
8 | Oc1cc(O)cc(/C=C/c2ccc(O)c(O)c2)c1 [Piceatannol] | 1.09 | 0.982 | 1
9 | Cc1ccc(=O)n(-c2ccccc2)c1 [Pirfenidone] | 1.02 | 1.03 | 1.1
10 | O.S=c1nc[nH]c2nc[nH]c12 [6-Mercaptopurine monohydrate] | 0.937 | 0.725 (active) | 0.881
11 | CC(C)NCC(O)COc1cccc2ccccc12.Cl (stereo not drawn) [Propranolol hydrochloride] | 1.16 | 0.858 | 1.06
12 | Oc1ccc(/C=C/c2cc(O)cc(O)c2)cc1 [Resveratrol] | 1 | 0.914 | 1.16
13 | CCC1=C[C@@H]2CN(C1)Cc1c([nH]c3ccccc13)[C@@](C(=O)OC)(c1cc3c(cc1OC)N(C)[C@H]1[C@@](O)(C(=O)OC)[C@H](OC(C)=O)[C@]4(CC)C=CCN5CC[C@]31[C@@H]54)C2.O=C(O)[C@H](O)[C@@H](O)C(=O)O.O=C(O)[C@H](O)[C@@H](O)C(=O)O [Vinorelbine Tartrate] | 0.644 | 1.04 | 0.703 (active)
14 | C[C@H]1O[C@@H](n2cc(F)c(=O)[nH]c2=O)[C@H](O)[C@@H]1O [Doxifluridine] | 0.863 | 1.08 | 1.21
15 | CC/C(=C(\c1ccccc1)c1ccc(OCCN(C)C)cc1)c1ccccc1.O=C(O)CC(O)(CC(=O)O)C(=O)O [Tamoxifen Z-isomer citrate] | 0.977 | 0.873 | 1.16
16 | CN(C)N=Nc1[nH]cnc1C(N)=O [Dacarbazine] | 0.982 | 1.04 | 1.17
17 | Nc1nc(=O)c2c(CCc3ccc(C(=O)N[C@@H](CCC(=O)[O-])C(=O)[O-])cc3)c[nH]c2[nH]1.[Na+].[Na+] [Pemetrexed Disodium Hydrate] | 0.995 | 1.11 | 1.13
18 | Cn1nnc2c(C(N)=O)ncn2c1=O [Temozolomide] | 1.01 | 0.884 | 0.874
19 | CN(Cc1cnc2nc(N)nc(N)c2n1)c1ccc(C(=O)N[C@@H](CCC(=O)O)C(=O)O)cc1 [Methotrexate] | 0.976 | 0.993 | 1.14
20 | O=C(Nc1c(Cl)cncc1Cl)c1ccc(OC(F)F)c(OCC2CC2)c1 [Roflumilast] | 0.841 | 1.15 | 1.31
21 | CC(O)(P(=O)(O)O)P(=O)(O)O [Etidronate] | 1.15 | 1.12 | 0.981
22 | O=C(CCBr)N1CCN(C(=O)CCBr)CC1 [Pipobroman] | 0.902 | 0.832 | 0.897
23 | C/C(=C\c1csc(C)n1)[C@@H]1C[C@@H]2O[C@]2(C)CCC[C@H](C)[C@H](O)[C@@H](C)C(=O)C(C)(C)[C@@H](O)CC(=O)N1 [Ixabepilone] | 0.595 | 0.67 (active) | 0.377 (active)
24 | O=c1[nH]c(=O)n([C@H]2C[C@H](O)[C@@H](CO)O2)cc1F [Floxuridine] | 1.11 | 1.24 | 1.07
25 | Cc1ccc(NC(=O)c2ccc(CN3CCN(C)CC3)cc2)cc1Nc1nc(-c2cccnc2)cs1 [Masitinib] | 0.801 | 1.1 | 0.944
26 | Nc1ncnc2c1ncn2[C@@H]1O[C@H](CO)[C@@H](O)[C@@H]1O [Vidarabine] | 1.02 | 1.11 | 1.1
